# Source: PubChem BioAssay (NCI)
# This is part of a sample that, as a whole, favours compounds with a hit. Of some 83,000 tested, about 20% had one in any assay.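 Single-concentration screen, 48 h exposure, 96-well plates. Endpoint: percent growth. Below 10 = active.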 Values without a mark were called inactive. Active and inactive are the calls of the source.
# Experiments:
# Assay in all cases: NCI-60 one-dose screen, 48 h (100 = growth as untreated, 0 = no growth, -100 = all killed)
# Settings in all cases: 10 µM unless noted
# SR leukemia = test system: SR leukemia
# RPMI-8226 leukemia = test system: RPMI-8226 leukemia
# OVCAR-8 ovarian = test system: OVCAR-8 ovarian
# OVCAR-5 ovarian = test system: OVCAR-5 ovarian
# OVCAR-4 ovarian = test system: OVCAR-4 ovarian
# SK-OV-3 ovarian = test system: SK-OV-3 ovarian
# IGROV1 ovarian = test system: IGROV1 ovarian
# OVCAR-3 ovarian = test system: OVCAR-3 ovarian
# HS 578T breast = test system: HS 578T breast
# NCI/ADR-RES ovarian = test system: NCI/ADR-RES ovarian
Structure (SMILES),growth (SR leukemia),growth (RPMI-8226 leukemia),growth (OVCAR-8 ovarian),growth (OVCAR-5 ovarian) [%],growth (OVCAR-4 ovarian),growth (SK-OV-3 ovarian) [%],growth (IGROV1 ovarian) [%],growth (OVCAR-3 ovarian),growth (HS 578T breast),growth (NCI/ADR-RES ovarian)
Fc1ccc(Cc2ccc(F)cc2)cc1,116%,108%,108%,102,101%,107,102,112%,114%,101%
Cc1cc(-c2nc3ccccc3s2)ccc1NC(=O)COc1ccc(Cl)cc1,87.5%,72.1%,105%,65.5,56.5%,104,31.6,120%,117%,93.3%
COc1ccc(C2CC(=O)Nc3c2c(C)nn3-c2nc3ccccc3[nH]2)cc1 (stereo not given),-36% (active),20.4%,108%,112,121%,122,12.6,18.3%,61.7%,96.3%
COc1ccc(C/C(C)=C(\c2ccc(Cl)cc2)c2ccc(OCCN3CCCCCC3)cc2)cc1,9.97% (active),54.3%,89.4%,82.5,95.7%,103,78.1,80.4%,98.4%,85.7%
S=c1[nH]nc(CSc2ncnc3c2c(-c2ccccc2)cn3-c2ccc(Cl)cc2)o1,105%,98%,97.5%,104,95.4%,78.2,92.3,101%,94.5%,99.3%
COc1ccccc1-c1ccc2c(N)c(C(=O)c3ccc4c(c3)OCO4)sc2n1,9.21% (active),62.2%,73.8%,87.7,95.7%,78.3,78.1,69.8%,87.6%,38.7%
CCC(C)[C@@H]1NC(=O)[C@@H]2CCCN2C(=O)[C@H](Cc2ccccc2)NC(=O)[C@@H]2CCCN2C(=O)[C@H](Cc2ccccc2)NC(=O)[C@@H]2CCCN2C(=O)[C@H](Cc2ccccc2)NC1=O (stereo not given in full),83.7%,85.7%,113%,105,106%,103,120,126%,106%,112%
CC/C(Cc1ccccc1)=C(/c1ccc(O)cc1)c1ccc(OCCN2CCCC2)cc1,-40.2% (active),-44.1% (active),-6.37% (active),19.8,-6.26% (active),63,13.9,-79.6% (active),-28% (active),-8.18% (active)
O=C([C@@H](COCc1ccccc1)N1C(=O)[C@@H](N2C(=O)OC[C@@H]2c2ccccc2)[C@H]1/C=C/c1ccccc1)N1CCC(CCN2CCCCC2)CC1,30.9%,65.2%,98.6%,102,86.8%,86.6,84.1,91.5%,90.8%,95.4%
CCOC(=S)SCc1ccc(Cl)cc1,80.2%,108%,101%,95.6,95.6%,150,104,94.4%,107%,105%
Cc1cc(N/N=C/c2nc(-c3ccc(Cl)cc3)oc2C)c2cc(Br)ccc2n1,4.22% (active),-15% (active),8.16% (active),96.1,-83% (active),104,63.3,-21.2% (active),78.6%,14.7%
Cc1cc(Nc2nc(N3CCNCC3)nc3ccccc23)n[nH]1,92.6%,117%,115%,89.6,96.2%,27,85.1,100%,65.2%,107%
Nc1cc(O)cc2cccnc12,73%,68.9%,80.9%,107,105%,83.4,53.4,88.8%,121%,87.3%
